Rows were chosen to be rich in hits. Some 31% of all compounds tested hit in one or more screens of this group.
CYP2C19 act: human CYP2C19 activators, primary screen, biochemical, luminescence; AID 1025, 2008; activation factor at 5 µM; 96,000 tested, under 10 active; recombinant CYP2C19, luciferin-H EGE luminescence; stronger effect = higher value; 0 = fully inhibited enzyme, 1 = untreated enzyme;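 active = activation factor of at least 2 at 5 µM in the primary screen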;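 note: 0 = wells with 2.5 mM tranylcypromine and 1 = vehicle-only wells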
CYP2C9 inh: blockers of cytochrome P450 2C9 activity – biochemical, luminescence, ADME assay, primary screen; 20% of 96,000 active; P11712; CYP2C9 Supersomes, luciferin-H conversion; AID 777, 2007; inhibition, % at 5 µM;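 active = blocking of liver enzyme CYP2C9 beyond about 50% at 5 µM, limit read from the data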
Target sequence (P11712 whole entry, looked up): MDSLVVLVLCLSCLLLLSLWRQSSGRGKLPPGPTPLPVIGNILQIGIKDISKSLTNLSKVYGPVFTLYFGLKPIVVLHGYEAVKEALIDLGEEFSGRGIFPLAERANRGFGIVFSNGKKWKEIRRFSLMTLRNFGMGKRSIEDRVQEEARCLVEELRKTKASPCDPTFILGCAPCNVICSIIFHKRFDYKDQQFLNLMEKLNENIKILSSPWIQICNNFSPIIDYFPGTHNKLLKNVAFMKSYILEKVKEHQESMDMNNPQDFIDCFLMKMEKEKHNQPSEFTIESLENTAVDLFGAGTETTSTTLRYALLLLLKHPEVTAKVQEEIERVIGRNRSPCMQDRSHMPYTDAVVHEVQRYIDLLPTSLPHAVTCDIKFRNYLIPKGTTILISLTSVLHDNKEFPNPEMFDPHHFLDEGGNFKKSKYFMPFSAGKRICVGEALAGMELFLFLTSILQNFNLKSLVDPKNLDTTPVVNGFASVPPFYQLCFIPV
CYP2C19 inhib: blockers of cytochrome P450 2C19 activity – biochemical, luminescence, ADME assay, primary screen. CYP2C19 Supersomes, luciferin-H EGE luminescence, 30 min. inhibition, % at 5 µM. P33261. 21% of 96,000 active. AID 778, 2007;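 active = CYP2C19 inhibition above a set limit at 5 µM in the primary screen, cut at about 50% in these data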;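 note: plate controls were negative control wells for no effect and 2.5 mM tranylcypromine positive control for full effect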
CYP2C9 act: human CYP2C9 activators, primary screen, biochemical, luminescence; Cytochrome P450 2C9 (Homo sapiens), P11712; recombinant CYP2C9, luciferin-H conversion; stronger effect = higher value; factor 1 = untreated enzyme, 0 = blocked; activation factor at 5 µM; 1.4% of 96,000 active; AID 1024, 2008;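 active = activation factor of 2 or more for CYP2C9 at a 5 µM dose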;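 note: 0 = sulfaphenazole-blocked wells and 1 = vehicle-only wells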
PLAP act: PLAP enzyme activators, biochemical, luminescence, HTS. Alkaline phosphatase, placental type (Homo sapiens), P05187. 1.2% of 96,000 active. purified PLAP enzyme, luminescent substrate read-out; stronger effect = higher value. activation fold at 20 µM; in the data active = activation fold above about 2
* marks the source's active call; other numbers are inactive results.

What do the screens show for `CC(C)CCOc1ccc(Cl)cc1CN1CCOCC1`?
CYP2C19 act: 0.4; CYP2C9 inh: 34.7; CYP2C19 inhib: 55.9*; CYP2C9 act: 0.7; PLAP act: 1.8

How did O=C(c1ccco1)N1CCN(S(=O)(=O)c2ccc(S(=O)(=O)NC3CCCC3)cc2)CC1 do in these assays?
CYP2C19 act: 1; CYP2C9 inh: 14.1; CYP2C19 inhib: -4.8; CYP2C9 act: 0.9; PLAP act: 0.9

How did COc1cccc(C2=N/C(=C\N(C)C)C(=O)O2)c1 do in these assays?
CYP2C19 act: 0.4; CYP2C9 inh: 30.4; CYP2C19 inhib: 62.7*; CYP2C9 act: 0.7; PLAP act: 1

How did O=C(O)c1cc(-c2ccncc2)nc2ccc(S(=O)(=O)N3CCOCC3)cc12 do in these assays?
CYP2C19 act: 0.9; CYP2C9 inh: 59.6*; CYP2C19 inhib: 6.9; CYP2C9 act: 0.4; PLAP act: 0.9

What do the screens show for `Cc1ccccc1NC(=O)c1cc(N)ccc1N1CCCCC1`?
CYP2C19 act: 0; CYP2C9 inh: 86.3*; CYP2C19 inhib: 97.6*; CYP2C9 act: 0.1; PLAP act: 1.3

Results for CN1CCN(S(=O)(=O)c2cccc(S(=O)(=O)c3cccc(S(=O)(=O)N4CCN(C)CC4)c3)c2)CC1 ?
CYP2C19 act: 0.6; CYP2C9 inh: 80.3*; CYP2C19 inhib: 39.7; CYP2C9 act: 0.2; PLAP act: 1.7

What do the screens show for `CCOc1ccccc1Nc1nc(-c2sc(NC(=O)c3ccc([N+](=O)[O-])cc3)nc2C)cs1`?
CYP2C19 act: 0.6; CYP2C9 inh: 34.3; CYP2C19 inhib: 40.8; CYP2C9 act: 0.7; PLAP act: 1

Results for Cc1cc(C(=O)OCC(=O)Nc2cc(C(F)(F)F)ccc2N2CCOCC2)c(C)o1 ?
CYP2C19 act: 0.7; CYP2C9 inh: 63.3*; CYP2C19 inhib: 31.7; CYP2C9 act: 0.4; PLAP act: 1.2

Results for COc1ccc(-c2cc3nc(C)cc(NCCO)n3n2)cc1 ?
CYP2C19 act: 1; CYP2C9 inh: 19.1; CYP2C19 inhib: -2.0; CYP2C9 act: 0.8; PLAP act: 1

Results for O=C(CSc1nc2ccccc2[nH]1)N1CCN(S(=O)(=O)c2ccc(Cl)cc2)CC1 ?
CYP2C19 act: 0.9; CYP2C9 inh: 18.0; CYP2C19 inhib: 8.1; CYP2C9 act: 0.8; PLAP act: 2*

How did Cc1cccc(N(CC(O)CON=C2c3ccccc3-c3ccccc32)S(C)(=O)=O)c1 (stereo not drawn) do in these assays?
CYP2C19 act: 0; CYP2C9 inh: 99.2*; CYP2C19 inhib: 98.5*; CYP2C9 act: 0; PLAP act: 1.7

Results for CC1N/C(=C\C(=O)c2ccccc2)N(O)C1(C)C (stereo not drawn) ?
CYP2C19 act: 0.6; CYP2C9 inh: 30.4; CYP2C19 inhib: 43.7; CYP2C9 act: 0.7; PLAP act: 1

What do the screens show for `COc1ccc(NS(=O)(=O)c2cc(C(=O)O)ccc2C)cc1`?
CYP2C19 act: 1; CYP2C9 inh: 21.0; CYP2C19 inhib: 1.0; CYP2C9 act: 0.8; PLAP act: 1.1

Results for CSc1nnc(-c2cc3ccccc3cc2O)n1C ?
CYP2C19 act: 0.9; CYP2C9 inh: 12.1; CYP2C19 inhib: 5.9; CYP2C9 act: 0.9; PLAP act: 1.1

Results for COC(=O)C(C)Sc1nc2c(c(=O)n1-c1ccccc1)SCC2 (stereo not drawn) ?
CYP2C19 act: 0.1; CYP2C9 inh: 69.2*; CYP2C19 inhib: 88.7*; CYP2C9 act: 0.3; PLAP act: 1.3

How did CCOC(=O)/C(N)=C/c1ncc(C(F)(F)F)cc1Cl do in these assays?
CYP2C19 act: 1; CYP2C9 inh: 5.1; CYP2C19 inhib: -1.5; CYP2C9 act: 0.9; PLAP act: 1

How did Cc1ccc(C(=O)Nc2c(C(=O)N3CCOCC3)cnn2-c2ccccc2)cc1 do in these assays?
CYP2C19 act: 1.2; CYP2C9 inh: -16.3; CYP2C19 inhib: -17.3; CYP2C9 act: 1.2; PLAP act: 1.3

Results for Cc1cc(C)c(S(=O)(=O)c2ccccc2)c(Cl)n1 ?
CYP2C19 act: 0.3; CYP2C9 inh: -222.1; CYP2C19 inhib: 68.8*; CYP2C9 act: 3.2*; PLAP act: 1.2

How did COc1ccccc1S(=O)(=O)Cc1ccc(C(=O)NC2CCCCC2)o1 do in these assays?
CYP2C19 act: 0.9; CYP2C9 inh: 6.9; CYP2C19 inhib: 7.1; CYP2C9 act: 0.9; PLAP act: 1

Screens (PubChem BioAssay)
